Assay results taken from PubChem BioAssay AID602293 (National Center for Advancing Translational Sciences (NCATS), 2012).
The campaign covered roughly 1,300 compounds. About 30 (2%) were called active. Inconclusive results (about 10%) are left out. Calls come from the whole dose curve; as a rule, active = well fitted inhibition curve with a large enough effect; inconclusive = small, poorly fitted or top-dose-only effect; inactive = flat fitted curve, though single readings scatter. For the sample, actives were picked, then their nearest neighbours and some compounds at random.

Assay: qHTS for antagonists of the Thyroid Stimulation Hormone Receptor: Hit Validation in HTRF Activity in a Luteinizing Hormone Receptor Cell Line
Conditions: LHR-expressing cell line, cAMP HTRF, antagonist mode; series mostly up to 58 µM; activity change, negative = inhibition: at the top concentration
Source text: The thyroid-stimulating hormone receptor (TSHR) is a member of the 7 trans-membrane-spanning receptor (7TMR) family of cell surface receptors. TSHR-mediated hyperthyroidism is important in thyroid pathology. The development of small molecule antagonists of TSHR may lead to therapeutic approaches for TSHR-mediated hyperthyroidism caused by constitutively activating mutations or stimulating auto-antibodies associated with Graves' disease. Graves' disease is the leading cause of hyperthyroidism and is caused by autoantibodies that stimulate TSHR (TsAbs) causing thyroid growth and unregulated overproduction of thyroid hormones and existing treatments have liabilities (agranulocytosis). In addition, TSHRs are known to be expressed in multiple extrathyroidal tissues including bone, brain, kidney, testis, fat and cells of the immune system but the role of the TSHR in these tissues is not clear. Therefore, TSHR antagonists/inverse agonists could be used as probes of extrathyroidal TSHR function. Finally, TSHR inverse agonists, which are a subclass of antagonists that inhibit agonist-independent (or basal or constitutive) TSHR signaling, could be used to inhibit TSH-independent signaling in patients with recurrent or metastatic thyroid cancer who are receiving thyroid hormone to suppress TSH.
In collaboration between scientist from the NCGC and the NIDDK, a miniaturized HTRF high-throughput screen was developed. It's a cell based assay, where an anti cAMP antibody contains a fluorescent cryptate tag (excitation 337 nm; emission 620 nm) and the acceptor is cAMP-d2 (excitation 620 nm; emission 665 nm). When antibody and cAMP-d2 interact and are excited by a 337 nm light, a FRET occurs resulting in emission at 665 nm. The assay is competition between cAMP-d2 and cAMP (from the cell lysate). The homogeneous protocol allows for one step dispense after stimulation that is automation friendly. In order to confirm specificity of the compounds to the TSHR, a confirmatory assay was conducted on a similar family member, the Luteinizing Hormone (LH) receptor, transfected into a HEK 293 cell line, using an orthogonal detection technology to measure cAMP stimulation: antibody-based Homogeneous Time Resolved Fluorescence (HTRF).
NIH Chemical Genomics Center [NCGC]
NIH Molecular Libraries Probe Centers Network [MLPCN]
Assay Provider: Marvin Gershengorn, NIDDK
Homogeneous Time Resolved Fluorescence (HTRF) cAMP Assay. HEK 293 cells stably transfected with a vector containing the LH receptor and maintained under hygromycin selection were obtained from the laboratory of Dr. Marvin Gershengorn. Compounds were assayed using a HTRF cAMP detection kit (Cisbio) on the LH receptor transfected cell line. Briefly, 750 cells were plated in 2.5 ul/well of complete media (DMEM containing 10 % FCS, and 100 uM RO 20-1724) in 1536 well solid bottom white plates and 23 nl/well compound in DMSO solution or controls was added. Following 30 minute incubation at room temperature, 2.5 ul/well of labeled d2 cAMP and 2.5 ul/well of anti-cAMP antibody (both diluted 1:20 in lysis buffer) were added to each well using a flying reagent dispenser (Aurora Discovery, San Diego) . Plates were measured using the Envision plate reader (PerkinElmer, Boston, MA) with excitation at 330 nm and emissions of 615 nm and 660 nm.
% is set by controls: 0 for no effect and ±100 for the full control effect; potency is the fitted concentration of half-maximal effect.

Activity change, negative = inhibition, inactive:
CC1(C)CC2(CCCN3C(=O)CSC32)CCS1 (stereo not given) -0.704%, Cc1ccc(C)c(N2CCN(C(=O)C(Cc3ccccc3)n3cccc3)CC2)c1 (stereo not given) -3.11%, Cc1ccc(-c2cc(C(=O)Nc3ccncc3)c3ccccc3n2)cc1 -2.05%, COc1ccc(Cc2nc(C(=O)Nc3ccc(Cl)cc3)cs2)cc1 -1.91%, Brc1ccc(CNc2ccc3ncccc3c2)cc1 0.575%, CCOc1cc(C(=S)N2CCOCC2)ccc1OC(=O)c1ccccc1 -1.14%, CC1CCN(S(=O)(=O)c2cccc(C(=O)N3CCN(c4ccc(F)cc4)CC3)c2)CC1 -1.37%, CCOC(=O)c1ccc(NC(=O)c2nc(S(=O)(=O)Cc3ccccc3)ncc2Cl)cc1 -2.38%, CC(C)c1nnc(NC(=O)c2nc(S(=O)(=O)Cc3ccccc3F)ncc2Cl)s1 -6.24%, Cc1ccc(NC(=O)c2nc(S(=O)(=O)Cc3ccccc3C)ncc2Cl)cc1C -0.454%, COc1ccccc1C1CCN(c2cc(O)ccc2[N+](=O)[O-])CC1 1.21%, COC(=O)c1c(NC(NC(C)=O)C(Cl)(Cl)Cl)sc2c1CCCC2 (stereo not given) 1%, Cc1onc(-c2ccccc2Cl)c1C(=O)NC(=S)Nc1ccc(C(C)C)cc1 -0.899%, CC(C)C[C@H](N)c1nnc(S(=O)(=O)Cc2ccc(F)cc2)o1 -0.792%, COc1ccccc1N1CCN(c2nc(C)nc3c2oc2ccccc23)CC1 1.31%, COc1ccc(-c2csc(NC(=O)c3ccccc3NS(=O)(=O)c3ccc(F)c(F)c3)n2)cc1 -3.22%, COc1cc2cnc(-c3ccccc3)c(-c3ccc(C#N)cc3)c2cc1OC -1.55%, O=C(NCCC1=CCCCC1)C1CCCN(S(=O)(=O)c2ccccc2)C1 (stereo not given) -0.0889%, N#C/C(=N\Nc1cccc([N+](=O)[O-])c1)C(=O)c1ccc(Br)cc1 -1.57%, O=C(COC(=O)c1ccccc1NS(=O)(=O)c1cccs1)NCC12CC3CC(CC(C3)C1)C2 1.8%, CCCCn1c(-c2c(Cl)c(C)nn2C)n[nH]c1=S 2.87%, CN(C)S(=O)(=O)c1cccc(-c2nnc(SCc3ccc4c(c3)OCCO4)o2)c1 -1.33%, CCOC(=O)c1sc(NC(=O)c2cc(-c3ccccc3)nc3ccccc23)c(C#N)c1C -1.11%, CCCCNC(=O)c1sc(=S)n2c1[nH]c(=O)c1ccccc12 -0.118%, O=C1S/C(=C\c2ccc(O)c([N+](=O)[O-])c2)C(=O)N1c1ccccc1Cl 0.191%, Clc1ccc(CCNc2ncnc3nc[nH]c23)cc1 -2.95%, Cc1cccc(N2CCN(S(=O)(=O)c3ccc4c(c3)NC(=O)CS4)CC2)c1C -1.48%, CCCc1nnc(NC(=O)c2nc(S(=O)(=O)Cc3ccc(C)cc3)ncc2Cl)s1 -2.21%, CCCCOc1ncnc2c1[nH]c1ccccc12 -2.8%, O=C1NC(=S)S/C1=C\c1ccc2ccccc2c1 -0.809%, CCOc1ccccc1N1CCN(C(=O)CCCN2C(=O)c3cccc4cccc(c34)C2=O)CC1 1.98%, CCC(C)(C)C1CCC(NC(=O)N2CCN(c3ccccc3O)CC2)CC1 (stereo not given) -0.692%, COC(=O)c1ccc(-c2noc(CN(C)CCC3CCCCO3)n2)cc1 (stereo not given) -0.562%, O=C(N1CCN=C1SCc1cccnc1)C12CC3CC(CC(C3)C1)C2 -1.74%, Clc1ccc(CSc2nnc(CNc3cccc(Cl)c3)o2)cc1 0.688%, CC(C)c1ccc(/C=C/C(=O)NCCC2=CCCCC2)cc1 1.16%, O=C(NCCC1=CCCCC1)C(=O)NCC1OCCCN1S(=O)(=O)c1ccccc1 (stereo not given) 3.6%, Cc1cc(OCc2cc(C(=O)N(C)C(C)c3ccccn3)no2)cc(C)c1Cl (stereo not given) 0.705%, Cc1ccccc1NC(=O)c1cc2ccccn2n1 2.78%, CSc1nnc(C(C)(C)C)c(=O)n1/N=C/c1c(O)ccc2ccccc12 1.35%, COc1ccc(N2CCN(C(c3nnnn3CCc3ccccc3)C(C)C)CC2)cc1 (stereo not given) -0.511%, COc1cc2sc3ccc(-c4ccc(CN5CCOCC5)cc4)cc3c(=O)c2cc1OC -5.62%, CCCCCCSc1ccc(-c2nc3ccc(Cl)cn3c2NCCCC)cc1OC -1.07%

Potency, active:
O=[N+]([O-])c1ccc(Sc2cccc[n+]2[O-])c2nonc12 23.9 µM, CCn1c(Cl)c(C=O)s/c1=N\S(=O)(=O)c1ccccc1 37.9 µM, Cc1ccc(-n2c(Cl)c(Cl)nc(Cl)c2=O)cc1 37.9 µM, CC1=CC(=O)C(C(C)C)=C/C1=N/OS(=O)(=O)c1ccccc1 21.3 µM, CCN(CC)c1ccc2nc3ccccc3[n+](CC)c2c1 30.1 µM, CN(c1ccccc1)S(=O)(=O)c1ccc(NC(=O)c2nc(S(C)(=O)=O)ncc2Cl)cc1 30.1 µM, CC1=C/C(=N\OS(=O)(=O)c2ccccc2)C(C)=CC1=O 30.1 µM
